High-throughput results deposited in PubChem BioAssay by several laboratories.
Compounds with a hit are over-represented: about 1.6% of the library has one in this group of screens.
Sa ugtP lethal: kills S. aureus RN4220 lacking UgtP; S. aureus RN4220 ugtP deletion, OD600 growth, 16 h; growth inhibition, % (no concentration beside the values); actives 0.54% (n = 330,000); in the data active = growth inhibition above about 68%;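 note: plate controls were untreated wells for no effect and antibiotic for full effect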
RecA intein inh: inhibitors of M. tuberculosis RecA intein splicing; P9WHJ3; cell-free RecA intein splicing, fluorescence; inhibition, % (test concentration not listed); actives 0.75% (n = 290,000); AID 2221; in the data active = inhibition above about 30%;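 note: 0% = vehicle wells and 100% = reference inhibitor control wells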
Target sequence (P9WHJ3 whole entry, looked up): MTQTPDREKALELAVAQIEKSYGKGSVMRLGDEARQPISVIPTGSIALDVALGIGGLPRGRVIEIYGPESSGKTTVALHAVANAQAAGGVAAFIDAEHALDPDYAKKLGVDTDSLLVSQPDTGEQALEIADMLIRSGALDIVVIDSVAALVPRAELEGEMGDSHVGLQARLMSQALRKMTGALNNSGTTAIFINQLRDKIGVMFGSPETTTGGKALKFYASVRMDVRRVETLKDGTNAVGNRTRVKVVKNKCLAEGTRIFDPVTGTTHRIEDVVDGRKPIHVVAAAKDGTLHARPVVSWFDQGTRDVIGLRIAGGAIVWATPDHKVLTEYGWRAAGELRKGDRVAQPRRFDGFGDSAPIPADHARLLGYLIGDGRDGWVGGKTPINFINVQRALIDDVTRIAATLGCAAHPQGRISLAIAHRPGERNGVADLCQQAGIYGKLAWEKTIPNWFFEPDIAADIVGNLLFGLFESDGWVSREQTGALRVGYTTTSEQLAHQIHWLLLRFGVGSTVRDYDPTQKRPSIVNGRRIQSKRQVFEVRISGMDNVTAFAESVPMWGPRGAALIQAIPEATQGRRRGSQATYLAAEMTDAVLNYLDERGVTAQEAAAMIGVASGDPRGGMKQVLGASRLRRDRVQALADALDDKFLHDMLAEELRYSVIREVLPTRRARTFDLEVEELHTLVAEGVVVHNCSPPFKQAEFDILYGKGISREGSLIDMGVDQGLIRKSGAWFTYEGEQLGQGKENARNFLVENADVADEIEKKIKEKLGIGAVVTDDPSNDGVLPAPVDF
RN4220 kill: S. aureus RN4220 growth inhibition. OD600, 16 h. inhibition, % (no concentration beside the values). actives 0.33% (n = 330,000); in the data active = inhibition above about 85%;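 note: plate controls were untreated cells for no effect and reference antibiotic for full effect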
BJeLR viability: kills HRASV12-expressing BJeLR cells | BJeLR (HRASV12) viability, CellTiter-Glo ATP luminescence, 48 h | inhibition, % (no concentration beside the values) | actives 0.17% (n = 300,000); in the data active = inhibition above about 50%
Mtb hypoxia rep: Mtb hypoxia fluorescent reporter inhibition; M. tuberculosis hypoxia-regulated fluorescent reporter, fluorescence; fluorescence inhibition, % (test concentration not listed); actives 0.1% (n = 300,000); AID 1159583; in the data active = fluorescence inhibition mostly above about 23%, no sharp cut-off; inactive = mostly below about 17%
CCHFV vOTU inh: blocks the CCHF virus ovarian tumor domain protease; CCHFV vOTU protease, Pep-AMC fluorescence; inhibition, % at 11.5 µM; actives 0.55% (n = 370,000); AID 651958; in the data active = inhibition above about 30%; note: 0% = vehicle wells with enzyme and 100% = no enzyme wells
GFP chromo cs: counter-screen: blocks GFP chromophore formation; shares compounds with RecA intein inh; cell-free GFP chromophore formation, fluorescence; EC50, µM; actives 83% (n = 2,100); AID 434968; call rule not given here
An asterisk follows results filed as active; x = not tested or not shown.

SMILES	Sa ugtP lethal	RecA intein inh	RN4220 kill	BJeLR viability	Mtb hypoxia rep	CCHFV vOTU inh	GFP chromo cs
Cc1cc(O)c(C(C)C)cc1N=Cc1ccccc1O	16	51*	7	-2	2	13	15*
CCCCNC(=O)ON=C(N)CS(=O)(=O)C(C)(C)C	-2	x	2	x	-6	x	x
CCNC(=O)N1CCN(c2ccc(N3CCN(C(=O)NCC)[C@H](C)C3)c(C)c2)[C@H](C)C1	x	x	x	x	x	10	x
Cc1ccc(SC(CCN2CCC(C)CCC2=O)c2ccccc2)cc1 (configuration not stated)	10	x	-3	x	19	x	x
CN1CCN(c2cc(N3CCN(C(=O)c4ccco4)CC3)c3c4c(onc24)-c2ccccc2C3=O)CC1	-8	5	0	9	x	x	x
CCN1C(=O)C2C(c3ccc(C)cc3)N3C(=O)N(c4cccc(Cl)c4)C(=O)[C@@]3(CC(C)C)C2C1=O (some centres not stated)	-4	x	2	x	6	x	x
Cc1cccc(C)c1-n1cccc1/C=C1\SC(=S)N(c2cccc(C(=O)O)c2)C1=O	79	33*	81	0	12	24	11*
CCCNC(=O)c1nnsc1S(=O)(=O)c1ccc(Cl)cc1	0	x	2	x	8	15	x
COC(=O)c1cccc2c1-c1ccccc1C2=NO	21	x	-1	x	x	x	x
COc1ccc2c(c1)CC(C(=O)Nc1ccc(Cl)cc1)C(=NO)O2 (configuration not stated)	4	x	2	x	3	x	x
Cc1cccc(C=Cc2nc3ccccc3c(=O)n2Cc2ccccc2)c1	1	x	-3	x	7	x	x
COc1ccccc1NN=Cc1c(CO)cnc(C)c1O	-5	x	2	x	1	x	x
CN(C(=O)C(Cl)Cl)c1ccc(OC(=O)c2ccco2)cc1	1	36*	7	1	13	0	>38
COc1cc(/C=N/NC(=O)CC2(C)OCCCO2)ccc1OCc1ccccc1	x	39*	x	4	x	-16	3.1*
Cc1onc(-c2ccccc2)c1C(=O)n1nnc2ccccc21	8	31*	4	-2	2	-1	35*
O=C1C(Cl)=C(Nc2ccc(O)cc2)C(=O)c2ccccc21	27	95*	52	3	22	26	2.5*
COc1ccc(C2CC=C(C(=O)O)CN2S(=O)(=O)c2ccc(C)cc2)cc1OC (configuration not stated)	0	x	1	x	7	x	x
COC1C=CC23c4cc5c(cc4CO[C@]2(O)CN(C)C3C1)OCO5 (some centres not stated)	7	x	7	x	19	x	x
O=[N+]([O-])c1cc(C=Nc2cccc3c(O)cccc23)ccc1Cl	x	64*	x	-7	x	x	33*
C#CCNC(=O)C1=CC(c2ccc(C#C)cc2)CC(OCc2ccc(CO)cc2)O1 (configuration not stated)	2	x	-4	x	18	x	x
Cc1ccsc1C=Nc1ccc(O)cc1	-21	78*	-4	5	-9	x	36*
Nc1ccccc1S(=O)(=O)NC1=NCCCCC1	11	30*	8	8	13	-10	>38
CCOC1OC(C(=O)N2CCN(C)CC2)=CC(C2CCCCC2)C1CCCO (configuration not stated)	-8	x	4	x	-3	x	x
COc1cc(N=Nc2cccc(S(N)(=O)=O)c2)c2ccccc2c1N	-27	45*	4	6	4	11	33*
Cc1ccc2c(c1)NC(=O)[C@@]1(C)C(c3ccccc3)C3COc4ccc(Cl)cc4C3N1C2=O (some centres not stated)	3	x	-11	x	11	x	x
SMILES	Sa ugtP lethal	RecA intein inh	RN4220 kill	BJeLR viability	Mtb hypoxia rep	CCHFV vOTU inh	GFP chromo cs
CCN(C(=O)c1ccc2c(Cl)c3c(nc2c1)CCC3)c1ccc(C)c(C)c1	9	30*	-7	-3	6	14	9.1*
CC(=O)NCCn1c(SCC(=O)NCc2ccco2)nc2ccccc2c1=O	14	67*	6	6	0	3	25*
COC(=O)C1=C(C(=O)OC)C2N(C)c3ccc(OC)cc3[C@@]23CC(C(=O)OC)N(C(=O)c2cc(C)oc2C)C3=N1 (some centres not stated)	7	x	4	x	11	x	x
O=C1c2ccccc2C(=O)N1OCc1cccc(Cl)c1	10	0	7	-6	11	-3	x
O=C(O)c1cc(Nc2cc(Cl)c3nonc3c2[N+](=O)[O-])ccc1O	2	97*	7	-2	17	14	1.9*
CCCCCCCCN1C(=O)[C@@H](CC(=O)NCC2CCCCC2)C[C@@]2(C(=O)OC)C1=C[C@H](C(C)C)O[C@@H]2C1CC1	x	x	x	x	x	25	x
CCCCCCC(=O)N1CC=CC(c2ccc(OC)cc2)N(Cc2ccc(F)cc2)C(=O)C1 (configuration not stated)	-5	x	1	x	18	x	x
Cc1ccccc1Nc1nc(-c2sc(NC(=O)c3ccc([N+](=O)[O-])cc3)nc2C)cs1	x	2	x	0	x	x	x
CC(C)c1ccc(/C=C(\c2nc3ccccc3[nH]2)S(=O)(=O)c2ccccc2)cc1	7	80*	32	7	0	-10	9.4*
CCOc1cc(/C=C2/SC(=S)N(Cc3ccccc3)C2=O)ccc1O	-3	33*	6	-3	12	-5	28*
O=C(O)c1cccc(Cn2c(Cl)c(C=NNC(=O)c3cc4ccccc4cc3O)sc2=O)c1	9	x	11	x	22	x	x
Cc1cc(C=NNC(=O)COc2cccc3cccnc23)c(C)n1-c1ccccc1	0	x	9	x	-4	x	x
N#Cc1ccc(-n2c(-c3ccccc3)nnc2-c2ccccc2)cc1C#N	5	50*	8	4	4	7	17*
FC(F)(F)c1ccc(Cl)c(NC(=S)N/N=C/c2ccccc2C(F)(F)F)c1	x	1	x	-12	x	-4	x
CCOc1cc(CNc2ccc3cn[nH]c3c2)ccc1OC	-4	77*	0	-12	-2	59*	12*
NC(=O)CNC(=O)C1CC2(CC(c3ccccc3)=NO2)CN1C(=O)c1ccc(Br)cc1 (configuration not stated)	3	x	2	x	7	x	x
Cc1cc(-c2[nH]nc3c2C(c2ccsc2)C(C#N)=C(N)O3)c(C)s1 (configuration not stated)	-7	86*	5	-8	x	12	6.6*
CC(C)CC1C(C#N)=C(N)Oc2n[nH]c(-c3cccs3)c21 (configuration not stated)	-3	86*	5	-6	-4	10	>38
COc1cccc(CN2CCN(Cc3ccc(C#CC(C)(C)O)s3)CC2CCO)c1 (configuration not stated)	-1	77*	-1	-4	-2	2	>38
O=S(=O)(N[C@H]1C[C@@H](NS(=O)(=O)OCC(Cl)(Cl)Cl)C2CCCCC21)OCC(Cl)(Cl)Cl (some centres not stated)	x	32*	x	-2	x	3	>38
Cc1[nH]nc2c1C1(CCN(C(=O)OCc3ccccc3)CC1)C(C#N)=C(N)O2	5	80*	1	-6	x	-1	30*
Nc1ccc2cn[nH]c2c1	x	78*	x	2	x	2	22*
CCOC(=O)c1sc(N2C(=O)C(O)=C(C(=O)c3ccco3)C2c2cccc([N+](=O)[O-])c2)nc1C (configuration not stated)	29	23	3	-1	1	19	x
